Data from PubChem BioAssay (NCI).
Values joined by “and” are separate entries in the source; they are usually repeats but may differ in a detail not shown here. Equal entries are not always repeated. This is part of a sample that, as a whole, favours compounds with a hit. Of some 79,000 tested, about 15% had one in any assay. A number with no mark means an inactive call. Active and inactive are the calls of the source. Cut-off read from the data, not from the text of the source: active = growth inhibition above about 70%; inactive = the rest.

experiment: NCI Yeast Anticancer Drug Screen. Data for the mec2-1 strain (AID 157); conditions: S. cerevisiae mec2-1 strain, at 50.0 µM, hits give high values
Method in brief: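 Mutant yeast (mec2-1) grown with compound; growth inhibition relative to vehicle control reported.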

Q: With `Cc1[nH]nc(-c2cccnc2)c1N=NN1CCOCC1` as the compound, how does the growth inhibition read?
A: 97.5% (active)

Q: With `CC1CCC2(CC1)NC1=C(CC(C)CC1)C1=C2CC(C)CC1` (stereo not drawn) as the compound, how does the growth inhibition read?
A: -29.6%

Q: With `CN(C)CC(CN1CCCC1)C(=O)c1ccccc1` (stereo not drawn) as the compound, how does the growth inhibition read?
A: 41.4%

Q: With `COc1ccc(/C(Cl)=C(/c2ccc(O)cc2)c2ccc(OCCN(C)C)cc2)cc1` as the compound, how does the growth inhibition read?
A: 87.7% (active)

Q: Which growth inhibition does the source give for `N#CSC#CCCC#CSC#N` here?
A: 93.9% (active)

Q: With `COc1cc2c(c(C3C(=O)N(C)c4ccc(Br)cc43)c1OC)OCO2` (stereo not drawn) as the compound, how does the growth inhibition read?
A: 12.7%

Q: Which growth inhibition does the source give for `CC(=O)Nc1c([N+](=O)[O-])cc2c3c(cccc13)C=C2` here?
A: 16.1%

Q: With `CC(=O)OC1COC(SC(=N)N)C(OC(C)=O)C1OC(C)=O` (stereo not drawn) as the compound, how does the growth inhibition read?
A: 15.8% and 17.9% and -1.25%

Q: With `COC(=O)c1ccccc1CC(Cc1ccc2c(c1)CCC2)C(=O)OC` (stereo not drawn) as the compound, how does the growth inhibition read?
A: 16.9%

Q: With `CCC(C)Sc1nc2c([nH]1)c(=S)n(C)c(=O)n2C` (stereo not drawn) as the compound, how does the growth inhibition read?
A: 96% (active)

Q: For `O=S(=O)(c1ccc(NC(=S)NCc2ccncc2)cc1)N1CCCCC1`, which growth inhibition is on record?
A: -13.6%

Q: Which growth inhibition does the source give for `Nc1ccc(S(=O)(=O)O)c2ccccc12` here?
A: -18.1% and 3.25% and 3.85%

Q: Which growth inhibition does the source give for `CC12C(=O)OC(=O)C1C1c3ccccc3C2c2ccccc21` (stereo not drawn) here?
A: 89.5% (active)

Q: With `CSc1ccccc1C(=O)O` as the compound, how does the growth inhibition read?
A: -1.9% and -7.55% and 25.9%

Q: With `CCOC(=O)C(F)C(Br)C(=O)OCC` (stereo not drawn) as the compound, how does the growth inhibition read?
A: 91.8% (active)

Q: With `COC(=O)C1C2CC3c4[nH]c5cc(OC)c(Br)cc5c4CCN3CC2CC(OC(=O)c2cc(OC)c(OC)c(OC)c2)C1OC` (stereo not drawn) as the compound, how does the growth inhibition read?
A: 87.5% (active)

Q: For `OCC(O)C(O)C(O)C(O)CNCC(O)C(O)C(O)C(O)CO` (stereo not drawn), which growth inhibition is on record?
A: 15% and 17.2% and 10.3%

Q: Which growth inhibition does the source give for `Cc1cccc2c1Oc1ccccc1C2N1C(=O)/C(=C/c2cccs2)SC1=S` (stereo not drawn) here?
A: 53.8%

Q: For `COc1ccc(OC(C)=O)c2c1CCC=CC2=O`, which growth inhibition is on record?
A: 41.9%

Q: For `Cc1ccc(S(=O)(=O)OCC(O)C(O)COS(=O)(=O)c2ccc(C)cc2)cc1` (stereo not drawn), which growth inhibition is on record?
A: -10.2% and -4.45% and -13.8%

Q: For `NCC(=O)NC(CO)C(=O)O` (stereo not drawn), which growth inhibition is on record?
A: -10.5% and -5.1% and -4.35%

Q: Which growth inhibition does the source give for `O=C(Nc1ccc(Cl)c(Cl)c1Cl)Oc1c(Cl)c(Cl)c(Cl)c(Cl)c1Cl` here?
A: 99.6% (active)

Q: Which growth inhibition does the source give for `COC1OC2COC(c3ccccc3)OC2C(O)C1O` (stereo not drawn) here?
A: -11.6% and -15.6% and -3.65%

Q: With `COc1ccc(CCCC(=O)O)c2c(OC)cccc12` as the compound, how does the growth inhibition read?
A: 39.9%

Q: With `FC(F)(F)c1ccc(Nc2ccc(C(F)(F)F)cc2)cc1` as the compound, how does the growth inhibition read?
A: 99.8% (active)

Q: With `OC(c1ccccc1)C(O)c1ccccc1` (stereo not drawn) as the compound, how does the growth inhibition read?
A: -4.45% and -6.3% and 14.8%

experiment: NCI Yeast Anticancer Drug Screen. Data for the sgs1 mgt1 strain (AID 161);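 note: 0% = growth of cultures given vehicle only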; conditions: S. cerevisiae sgs1 mgt1 strain, at 5.0 µM (retest, dose inferred, filed as 0.5), hits give high values
Method in brief: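 Percent growth inhibition was derived by comparing compound-exposed mutant yeast with vehicle-exposed cultures. The strain carries alterations in DNA damage repair.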

Q: For `Cc1[nH]nc(-c2cccnc2)c1N=NN1CCOCC1`, which growth inhibition is on record?
A: -5%

Q: Which growth inhibition does the source give for `CC1CCC2(CC1)NC1=C(CC(C)CC1)C1=C2CC(C)CC1` (stereo not drawn) here?
A: -1%

Q: Which growth inhibition does the source give for `CN(C)CC(CN1CCCC1)C(=O)c1ccccc1` (stereo not drawn) here?
A: 13%

Q: For `COc1ccc(/C(Cl)=C(/c2ccc(O)cc2)c2ccc(OCCN(C)C)cc2)cc1`, which growth inhibition is on record?
A: 42%

Q: Which growth inhibition does the source give for `CCCCCC(Oc1ccc(Cl)cc1)C(=O)O` (stereo not drawn) here?
A: 3%

Q: For `N#CSC#CCCC#CSC#N`, which growth inhibition is on record?
A: 100% (active)

Q: With `COc1cc2c(c(C3C(=O)N(C)c4ccc(Br)cc43)c1OC)OCO2` (stereo not drawn) as the compound, how does the growth inhibition read?
A: -1%

Q: Which growth inhibition does the source give for `c1ccc(-c2cc(CN3CCOCC3)c(-c3ccccc3)o2)cc1` here?
A: 3%

Q: For `CC(=O)Nc1c([N+](=O)[O-])cc2c3c(cccc13)C=C2`, which growth inhibition is on record?
A: 6%

Q: With `CCOc1nc(N)nc(C)c1N=Nc1ccc(Br)cc1` as the compound, how does the growth inhibition read?
A: 4%

Q: Which growth inhibition does the source give for `C=CC1(NC(=O)c2ccccc2)CCC(C(C)(C)C)CC1` (stereo not drawn) here?
A: -5%

Q: For `Cc1cccc2ccc3cc(CC(=O)O)c4cccc(C)c4c3c12`, which growth inhibition is on record?
A: 42%

Q: Which growth inhibition does the source give for `CCCCSc1nc2c([nH]1)c(=S)n(C)c(=S)n2C` here?
A: 12%

Q: Which growth inhibition does the source give for `COC(=O)c1ccccc1CC(Cc1ccc2c(c1)CCC2)C(=O)OC` (stereo not drawn) here?
A: 10%

Q: With `CCC(C)Sc1nc2c([nH]1)c(=S)n(C)c(=O)n2C` (stereo not drawn) as the compound, how does the growth inhibition read?
A: 5%

Q: For `O=S(=O)(c1ccc(NC(=S)NCc2ccncc2)cc1)N1CCCCC1`, which growth inhibition is on record?
A: -14%

Q: With `COc1ccccc1/C=C1\NC(=S)N(/C=C2\C(=O)Oc3ccccc3C2=O)C1=O` as the compound, how does the growth inhibition read?
A: -6%

Q: For `CC12C(=O)OC(=O)C1C1c3ccccc3C2c2ccccc21` (stereo not drawn), which growth inhibition is on record?
A: 26%

Q: For `CCOC(=O)C(F)C(Br)C(=O)OCC` (stereo not drawn), which growth inhibition is on record?
A: 100% (active)

Q: For `CCCCCCCCCCCCCCCCC/C=N\NC(=O)CCCC(=O)N/N=C/CCCCCCCCCCCCCCCCC`, which growth inhibition is on record?
A: -2%

Q: For `CC(C(=O)NN)C(O)C(C)(C)O` (stereo not drawn), which growth inhibition is on record?
A: 1%

Q: Which growth inhibition does the source give for `COC(=O)C1C2CC3c4[nH]c5cc(OC)c(Br)cc5c4CCN3CC2CC(OC(=O)c2cc(OC)c(OC)c(OC)c2)C1OC` (stereo not drawn) here?
A: -5%

Q: With `CCCN(CCC)C(=S)N/N=C/c1cccc(C)n1` as the compound, how does the growth inhibition read?
A: -40%

Q: For `Cc1cccc2c1Oc1ccccc1C2N1C(=O)/C(=C/c2cccs2)SC1=S` (stereo not drawn), which growth inhibition is on record?
A: -6%

Q: For `COc1ccc(OC(C)=O)c2c1CCC=CC2=O`, which growth inhibition is on record?
A: 18%

Q: For `COC(=O)CSc1nc2[nH]c(SC)c(C(N)=O)c2c(=O)n1-c1ccccc1`, which growth inhibition is on record?
A: 3%

Q: For `O=C(Nc1ccc(Cl)c(Cl)c1Cl)Oc1c(Cl)c(Cl)c(Cl)c(Cl)c1Cl`, which growth inhibition is on record?
A: 43%

Q: For `COc1ccc(CCCC(=O)O)c2c(OC)cccc12`, which growth inhibition is on record?
A: 7%

Q: With `FC(F)(F)c1ccc(Nc2ccc(C(F)(F)F)cc2)cc1` as the compound, how does the growth inhibition read?
A: 12%

Q: With `O=C(c1ccccc1)C(Br)CCCC(Br)C(=O)c1ccccc1` (stereo not drawn) as the compound, how does the growth inhibition read?
A: 19%

Q: For `CC1(C)c2ccccc2Cc2cc3ccccc3nc21`, which growth inhibition is on record?
A: -5%

Q: With `COc1ccc2c(c1)[n+]([O-])c(-c1ccc(Cl)c(Cl)c1)c(N)[n+]2[O-]` as the compound, how does the growth inhibition read?
A: 29%
